Measured values from PubChem BioAssay (NCI).
This is part of a sample that, as a whole, favours compounds with a hit. Of some 79,000 tested, about 15% had one in any assay. Unmarked numbers belong to inactive results. Calls of active or inactive are those of the source. Rule as the data show it: active = growth inhibition above about 70%; inactive = the rest.

Legend:
[1] = NCI Yeast Anticancer Drug Screen. Data for the rad50 strain (AID 155);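 also: 0% = growth of vehicle-only cultures of the same strain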; conditions: S. cerevisiae rad50 strain growth inhibition, active compounds read high
Method in brief: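 Inhibition values express reduced yeast growth in compound-treated cultures relative to vehicle-treated controls.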

[2] = NCI Yeast Anticancer Drug Screen. Data for the mec2-1 strain (AID 157); conditions: S. cerevisiae mec2-1 strain, active compounds read high
Method in brief: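 Growth inhibition is read against vehicle-treated controls after compound exposure of the mec2-1 yeast strain, which is defective in DNA damage repair or cell cycle control.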

[3] = NCI Yeast Anticancer Drug Screen. Data for the sgs1 mgt1 strain (AID 161);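 also: 0% = growth of cultures given vehicle only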; conditions: S. cerevisiae sgs1 mgt1 strain, active compounds read high
Method in brief: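 This yeast growth screen uses a strain with defined DNA-repair lesions; compound-treated growth is compared with vehicle-treated growth.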

[4] = NCI Yeast Anticancer Drug Screen. Data for the cln2 rad14 strain (AID 165);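 also: 0% = growth equal to vehicle treated cultures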; conditions: S. cerevisiae cln2 rad14 strain, active compounds read high
Method in brief: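 Growth inhibition, relative to vehicle-treated controls, is the read-out. The test organism is a yeast strain with defined genetic alterations, cln2 rad14.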

[5] = NCI Yeast Anticancer Drug Screen. Data for the bub3 strain (AID 167); conditions: S. cerevisiae bub3 mutant strain, active compounds read high
Method in brief: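 Steps: expose the mutant yeast strain to compound; grow alongside vehicle-treated cultures; measure growth; express inhibition against the vehicle cultures.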

[6] = NCI Yeast Anticancer Drug Screen. Data for the mlh1 rad18 strain (AID 175); conditions: S. cerevisiae mlh1 rad18 strain growth inhibition, active compounds read high
Method in brief: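 Cells of a genetically altered yeast strain, deficient in DNA damage repair, were treated with compound. Their growth was then compared with that of vehicle-treated cultures to give inhibition.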

[7] = at 5.0 µM (retest, dose inferred, filed as 0.5)
[8] = at 50.0 µM (retest, dose inferred, filed as 5.0)

Structure (SMILES) | growth inhibition [1, 7] | growth inhibition [1, 8] | growth inhibition ([1]; at 50.0 µM) | growth inhibition [2, 7] | growth inhibition [2, 8] | growth inhibition ([2]; at 50.0 µM) | growth inhibition [3, 7] | growth inhibition [3, 8] | growth inhibition ([3]; at 50.0 µM) | growth inhibition [4, 7] | growth inhibition [4, 8] | growth inhibition ([4]; at 50.0 µM) | growth inhibition [5, 7] | growth inhibition [5, 8] | growth inhibition ([5]; at 50.0 µM) | growth inhibition [6, 7] | growth inhibition [6, 8] | growth inhibition ([6]; at 50.0 µM)
O=C1c2cc3c(cc2CC1Br)CCC3 (configuration not stated) | 99% (active) | 99% (active) | 79.5% (active) | 99% (active) | 100% (active) | 87% (active) | 99% (active) | 99% (active) | 88.3% (active) | 98% (active) | 99% (active) | 90.2% (active) | 99% (active) | 99% (active) | 89.5% (active) | 99% (active) | 99% (active) | 92.4% (active)
Cc1c(C2CC(=O)NC2=O)c2ccccc2n1C (configuration not stated) | 3% | 3% | 6.55% | -1% | 0% | 6.25% | -1% | -1% | -13.8% | -4% | -5% | 69% | 4% | 3% | -20.6% | 2% | 3% | 7.8%
S=C(NCCNC(=S)[S][Sn]([c]1ccccc1)([c]1ccccc1)[c]1ccccc1)[S][Sn]([c]1ccccc1)([c]1ccccc1)[c]1ccccc1 | 97% (active) | 93% (active) | 89.8% (active) | 98% (active) | 96% (active) | 90.8% (active) | 97% (active) | 94% (active) | 91.5% (active) | 96% (active) | 93% (active) | 87.9% (active) | 98% (active) | 94% (active) | 90% (active) | 98% (active) | 91% (active) | 89.8% (active)
N#CC1Oc2ccccc2N1C(=O)c1ccccc1 (configuration not stated) | 2% | 12% | 33% | 0% | 7% | 54.1% | -3% | -4% | 36% | -6% | 0% | -0.55% | -8% | 48% | 77.3% (active) | 2% | 4% | 64.3%
O=C(NCCN1CCN2Cc3[nH]c4ccccc4c3CC2C1)c1ccc(Cl)cc1 (configuration not stated) | 9% | 50% | 51.6% | 10% | 40% | 46.8% | 1% | 50% | 61% | 27% | 72% (active) | 55.6% | 26% | 53% | 50.5% | 8% | 60% | 53.5%
O=[N+]([O-])c1cc2cccnc2c2ncccc12 | -8% | -15% | 63% | -43% | -18% | 41.1% | -5% | 20% | 81.2% (active) | -8% | 21% | 62.2% | -21% | -86% | 34.4% | 4% | 22% | 76.2% (active)
O=C1C=CC(=O)c2c(O)c(N3CCC[C@H]3CO)c(Cl)c(O)c21 | 20% | 90% (active) | 61.2% | 14% | 90% (active) | 78.9% (active) | 19% | 95% (active) | 23.9% | 13% | 51% | 20% | 25% | 97% (active) | 34.5% | 31% | 90% (active) | 41.6%
c1cc[c]([Sn]([S]c2cccc3cccnc23)([S]c2cccc3cccnc23)[c]2ccccc2)cc1 | 98% (active) | 99% (active) | 96.8% (active) | 99% (active) | 100% (active) | 98% (active) | 98% (active) | 99% (active) | 98% (active) | 98% (active) | 98% (active) | 95.5% (active) | 98% (active) | 99% (active) | 95.9% (active) | 98% (active) | 99% (active) | 97.6% (active)
O=C1CCCC/C1=C(\Br)I | 35% | 99% (active) | 89.1% (active) | 31% | 100% (active) | 92.3% (active) | 28% | 100% (active) | 91.2% (active) | 19% | 93% (active) | 91.4% (active) | 45% | 100% (active) | 89.1% (active) | 31% | 99% (active) | 93% (active)
